# Results as given in ChEMBL document CHEMBL3988442, “University of Dundee, Small-Polar-MMV Screening Library” (2021).
# Screen size: about 48,000 compounds; about 13,000 (27%) showed an effect of 50% or more. The list shows a part of the results.
# Tested on: Wolbachia pipientis
# Test: Anti-Wolbachia Cell-Based Screen
# Format: functional
# Set-up: scale not given: in the data most compounds retested in dose-response had high values
# Details: 5 µM
row,SMILES,Percent Effect [%]
1,CCN(C)Cc1cccc(CNC(=O)NCCc2ccccn2)c1,112.6
2,O=S(=O)(c1ccccc1)N1C(CN2CCOCC2)[C@]2(O)CC[C@H]1CC2 (stereo not given in full),83.09
3,COc1ccc(-c2cc(CN)ccc2F)c(OC)c1OC,2.502
4,Fc1cnc(N2C[C@H]3CCC[C@@]3(COc3ccccn3)C2)nc1.O=C(O)C(F)(F)F.O=C(O)C(F)(F)F,-0.7444
5,Cc1cc(CNC(=O)N2CCN(c3ccccc3)CC2)no1,0.5807
6,N#Cc1c(SCCN2CCOCC2)sc2c(O)cc(O)nc12,143.1
7,Cn1c(C(N)=O)cc2c1CN(C(=O)C1CC(=O)N(C(C)(C)C)C1)CC2 (stereo not given),-2.281
8,Cc1cccnc1CSCCCNS(C)(=O)=O,-17.43
9,CN(C)CC1(O)CCCN(c2noc(-c3ccccc3)n2)CC1 (stereo not given),-6.371
10,Cn1cccc1C(=O)N1CCC2(CCN(C(=O)c3cccnc3)C2)CC1.O=C(O)C(F)(F)F,51.82
11,CC(NS(=O)(=O)CC1(C#N)CCCC1)c1cccc(-n2cccn2)c1 (stereo not given),-9.973
12,N#Cc1ccc(N2CCC3(CC2)CC(OCc2cccnc2)CO3)cc1.O=C(O)C(F)(F)F (stereo not given),6.886
13,CC(C)CCN1CCN(Cc2nc(C(C)C)no2)CC1,-7.959
14,Cc1cc(N2CCC(C(=O)O)(n3ccc(C(C)(C)C)n3)CC2)nc(N)n1,-17.81
15,CCOC(=O)c1ccc(CNC(=O)c2ccc(Cl)cn2)o1,-5.208
16,Nc1nc(CCCNC(=O)c2ccccc2C2CCNC2)cs1 (stereo not given),16.63
17,O=C(O)c1cc(S(=O)(=O)Nc2ccc(F)cc2F)cc2c1OCCO2,104.7
18,COCc1noc(-c2ccc(N3CCC[C@H]3CO)nc2)n1,11.1
19,CCn1ccnc1CN1CCCC(CO)(CCCc2ccccc2)C1 (stereo not given),6.615
20,CN(Cc1cnn(C)c1)C(=O)c1ccc(=O)n(Cc2ccccc2)n1,97
21,CCc1ccc(CN2CCC3(CC2)NC(=O)CC3c2ccncc2)o1.O=C(O)C(F)(F)F.O=C(O)C(F)(F)F (stereo not given),-16.11
22,c1ccc(OCCNc2ncnc3sc4c(c23)CCNC4)cc1,38.96

row,SMILES,Percent Effect [%]
1,O=C(O)CC[C@@H]1CN(c2ncccc2F)CC[C@@H]1N1CCOCC1,1.489
2,Cc1nc([C@H]2C[C@H]3CN(C(=O)c4ccoc4C)CC[C@@H]3O2)no1,-4.157
3,Cn1cc(CNc2ccc(CCO)cc2)c(-c2ccncc2)n1,4.489
4,Cc1ccc(CC(=O)N2CCCCC2c2nc(C)cs2)cn1 (stereo not given),2.602
5,Cc1cccc2[nH]c(C3CCN(C(=O)c4ccc[nH]4)CC3)nc12,-3.208
6,O=C(CNc1cc(F)ccc1OC(F)F)NCC(F)(F)F,-13.2
7,Fc1ccc(N2CCOC3(COCCN(c4ncccn4)C3)C2)cc1.O=C(O)C(F)(F)F (stereo not given),20.84
8,Cn1ccnc1CN1CCN(CC(=O)NCc2ccccc2F)CC1,129
9,CC(C)[C@@H]1CN(C(=O)NCCc2ccccc2)C[C@H]1NS(=O)(=O)N(C)C,-13.11
10,O=C(O)C(F)(F)F.O=S(=O)(C1CC1)N1CCC[C@]2(C[C@@H](Oc3ccccn3)CO2)C1,2.781
11,CN(Cc1ccon1)C(=O)CN1C(=O)OC(C)(C)C1=O,-6.77
12,O=C(c1coc(COc2cccc3cnccc23)n1)N1CCSCC1,-33.47
13,Cc1cc(C(=O)N2C[C@@H](C(=O)O)[C@H](c3ccccc3C)C2)c(C)o1,-7.74
14,COc1cc(C)c(C)cc1S(=O)(=O)NCC(O)c1cccn1C (stereo not given),-4.325
15,CC(=O)N1N=C(c2ccccc2)OC1C(=O)NCCc1cccc(Cl)c1 (stereo not given),1.222
16,CCn1c(CN2CCCC2)nnc1C1CCN(Cc2ccc(C)o2)CC1,10.89
17,CCN(CCOc1ccc(F)cc1)C(=O)c1ccncc1Cl,2.739
18,CCc1ccc(CN2C[C@@H](c3nc(C)no3)C[C@H]3OCC[C@H]32)o1.O=C(O)C(F)(F)F,3.351
19,COc1ccc(CN2CC[C@@H](O)[C@@H]2Cc2ccccc2)cc1.O=C(O)C(F)(F)F,17.99
20,CC(C)C(=O)N1CCC(C)(c2cc[nH]n2)CC1,145.9
21,CN(CC1CCC1)C(=O)Nc1cccnc1-n1cncn1,-2.5
22,Cn1[nH]c(C2CC2)c(-c2ccc3c(c2)OCO3)c1=N,-0.9629

row,SMILES,Percent Effect [%]
1,CCCNC(=O)CN(C)C1CCN(c2ccc(Cl)cc2)CC1,-1.782
2,CCn1nccc1CN(C)C(=O)Cn1nc(C)c(C)c1C,98.15
3,Cc1cccc(S(=O)(=O)NC(=O)CN(C)Cc2ccccc2)c1,-8.063
4,Cn1c(=O)ccn(CC(=O)Nc2cccnc2)c1=O,18.35
5,Cc1ccc(N2C[C@@H]3CN(C(=O)NC4CCCC4)C[C@]3(C(=O)O)C2)nn1,-11.61
6,Cc1c(C(=O)N2CCCC(O)(CN(C)C)CC2)c2cc(O)ccc2n1C (stereo not given),-7.516
7,Cc1cc(N2CCCN(C(=O)Cc3cccnc3)CC2)ccn1,-24.68
8,Cc1oc(-c2ccoc2)nc1CN1CCCCC1CCc1ccccc1 (stereo not given),-13.12
9,Cc1[nH]ccc1C(=O)N1CCCC(c2nccn2Cc2cscn2)C1 (stereo not given),-11.42
10,Cn1cccc1CN1CCC2(CC1)CC(Oc1cccnc1)C2.O=C(O)C(F)(F)F.O=C(O)C(F)(F)F,9.854
11,Cc1sc2c(C3CCCNC3)nc(Nc3cccc(F)c3)n2c1C.Cl (stereo not given),138.6
12,CC(C)c1cc(C(=O)N2C[C@H]3CC[C@@H]2CN(Cc2ccccn2)C3)no1,-1.053
13,CC(C)(C)c1nnc(CNc2c(F)cccc2-n2cccn2)o1,-0.1409
14,CN(C)C1CCN(Cc2cnc(S(C)(=O)=O)n2CC2CCCCC2)C1 (stereo not given),-18.29
15,O=C(O)C(F)(F)F.c1cnc(N2C[C@H]3CCN(CC4CC4)C[C@H]3C2)cn1,93.44
16,CCC(OC)C(=O)NCC1CCN(c2cnn(C)c(=O)c2)CC1 (stereo not given),-16.23
17,CCN1CCO[C@@H]2CN(C(=O)NCc3ccccc3)CC[C@@H]2C1,91.66
18,Cc1ccc(CNC(=O)CCN2CCN(c3ccccn3)CC2)n1C,5.614
19,Cn1ccnc1CN1CCCN(C(=O)c2ccc3[nH]cnc3c2)CC1,100.5
20,CC(C)CC(=O)NCCn1nc(C2CCNC2)c2cccnc21.Cl (stereo not given),97.32
21,Cc1noc(CN2CC(=O)N(C)c3ccccc3C2=O)n1,12.92
